From PubChem BioAssay
Rows were chosen to be rich in hits. Some 6% of all compounds tested hit in one or more screens of this group.
DRD3 antagonist: blocks the human D3 dopamine receptor; max response, negative = inhibition, %; AID 652054; D3R cells, DiscoveRx beta-arrestin luminescence, antagonist mode; hits give low values; 360,000 tested, 2.5% active; P35462; in the data active = max response below about -50%; inconclusive = no clear call, values can overlap the other calls; note: % is set by controls: 0 for no effect and ±100 for the full control effect
Target sequence (P35462 whole entry, looked up): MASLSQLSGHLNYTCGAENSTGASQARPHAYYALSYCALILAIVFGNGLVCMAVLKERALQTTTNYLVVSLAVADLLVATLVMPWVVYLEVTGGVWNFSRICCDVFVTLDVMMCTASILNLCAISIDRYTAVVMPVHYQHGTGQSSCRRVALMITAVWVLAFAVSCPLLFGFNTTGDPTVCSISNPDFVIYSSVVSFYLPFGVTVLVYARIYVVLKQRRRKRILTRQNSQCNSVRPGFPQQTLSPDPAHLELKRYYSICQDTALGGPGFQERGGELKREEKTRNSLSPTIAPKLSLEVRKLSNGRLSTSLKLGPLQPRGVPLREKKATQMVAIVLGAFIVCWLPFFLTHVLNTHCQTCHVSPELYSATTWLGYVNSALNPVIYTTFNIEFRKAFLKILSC
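Cells plated overnight at 1500 cells/well, then exposed to library compounds with dopamine controls for 90 minutes at 37 degrees C. DiscoveRx reagent added for 30–60 minutes at room temperature; luminescence read, quantitative HTS format.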
D1 potentiator: potentiators of human D1 dopamine receptor | P21728 | HEK293 TREx D1 cells, calcium flux, dopamine EC20 potentiation | potentiation, % at 10 µM | 360,000 tested, 0.036% active; in the data active = potentiation above about 30%; note: 0% is about no effect
D1 agonist: agonists of human D1 dopamine receptor. activation, % at 2 µM. HEK293 T-REx D1 cells, calcium flux, agonist mode. AID 504660. 360,000 tested, 1% active; in the data active = activation above about 30%; note: 0% is about no effect
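Tetracycline-induced HEK293 TREx D1 cells, force-coupled to calcium signalling, were dye-loaded with a no-wash calcium kit. Compound was pin-added after a 10 s baseline. Fluorescence was read kinetically at 1 cycle/s for 180 s, with calcium rises flagged as agonism.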
D1 antag: human D1 dopamine receptor antagonism. P21728. activity change, negative = inhibition, % at 10 µM. AID 504652. HEK293 TREx D1 cells, calcium flux, dopamine EC80; hits give low values. 360,000 tested, 3.2% active; in the data active = activity change below about -30%; note: % is set by controls: 0 for no effect and ±100 for the full control effect
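After overnight tetracycline induction at 30 C, force-coupled D1 HEK293 cells took up a no-wash calcium dye at room temperature. Compounds were added and monitored 180 s, and the response to EC80 dopamine was then recorded.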
DRD3 agonist: agonists of human D3 dopamine receptor; P35462; D3R DiscoveRx beta-arrestin cells, luminescence, 90 min; max activation, %; 410,000 tested, 0.58% active; AID 652048; in the data active = max activation above about 30%; note: 0% is about no effect
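Agonist-mode cell screen: cells plated at 1500/well and incubated overnight at 37 °C, then exposed to library compounds for 90 min at 37 °C. Detection reagent was added for 30–60 min at room temperature, and luminescence was read.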
Chronic BCR inh: inhibitors of chronic active B-cell receptor signaling; ABC-DLBCL IkBa-CBG/CBR reporter, luminescence ratio, 4 h; AID 493014; 340,000 tested, 0.05% active; Potency, µM (doses to about 46.1 µM), for the others: at the highest dose activity change, negative = inhibition, hits mostly inhibitors; active = well fitted inhibition curve with a large enough effect in the signal ratio, with a control signal flat, not every such curve was filed as active; inconclusive = small, poorly fitted or top-dose-only effect, or effect the other way, or a change in a side signal; the % refers to the signal ratio;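 note: potency is the fitted concentration of half-maximal effect; plate controls were basal doxycycline-induced cells for no effect and cells given 10 µM MG132 for full effect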
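Cell line TMD8 (human ABC DLBCL), stably expressing tet-inducible CBG68-IkBa fusion and CBR; IMDM/0.5% FBS; cpd up to 46 uM; dox induction, 4 h, 37C/5% CO2; dual luminescence; green/red ratio; MG132 control.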
Active calls of the source: *; ? = inconclusive; . = no result shown.

SMILES	DRD3 antagonist	D1 potentiator	D1 agonist	D1 antag	DRD3 agonist	Chronic BCR inh
COc1ccccc1OCC(=O)N(Cc1cccs1)C1CCS(=O)(=O)C1 (stereo not given)	.	0	-1	-42*	10	.
Oc1ccc2ccc3[nH]cnc3c2c1	12	-2	2	8	1	-4%
COc1ccc(NC(=O)c2coc(=O)c3ccccc23)cc1OC	.	-5	0	-9	2	.
CCOC(=O)CCCCNCc1ccccc1	-70*	-6	1	14	-17	0%
COc1ccc(C)cc1NC(=O)C(Cc1ccccc1)NS(=O)(=O)c1ccc(Br)s1 (stereo not given)	.	-1	4	2	6	.
Cc1nn(-c2ccc(C(=O)N3CCN(S(=O)(=O)c4ccccc4C(F)(F)F)CC3)cc2)c(C)c1Cl	2	1	2	-2	112*	-5%
CC1=CC(C)C(=O)N(CCN2CCOCC2)C(C)=C1 (stereo not given)	6	.	.	.	0	.
COc1ccc2[nH]c3c(c2c1)CCN1C(=O)C(CC(=O)NCCC2=CCCCC2)C[C@H](C(=O)N(C(C)C)C(C)C)[C@@]31C (stereo not given in full)	-3	.	.	.	30*	?
Nc1[nH]c(C(=O)c2ccccc2)c(-c2ccccc2Cl)c1C(=O)c1ccccc1	?	.	.	.	-2	.
CCCCNC(=O)Oc1cccc(N2CCCC2=O)c1	-69*	-6	2	-18	5	1%
Cn1c(Cc2nc3ccccc3n2C)nc2ccccc21	5	-2	-1	0	0	-2%
CC(C)=CCc1cc([C@@H]2CC(=O)c3ccc(O)c(CC=C(C)C)c3O2)ccc1O	56	.	.	.	31*	.
CCc1cc2c(cc3c(=O)n(CC(=O)N4CCCCC4)ncn32)s1	.	-3	2	-8	0	.
CCC(=O)NC1CC2CCCC(C1)N2Cc1ccc(C)cc1 (stereo not given)	-108*	-1	1	11	-20	1%
COc1ccccc1/C=C/CN1CCCC(CCC(=O)NCc2ccc(F)c(F)c2)C1 (stereo not given)	-66*	-6	7	-20	-18	-22%
Clc1cccc(N2CCN(c3nc4ccccc4c4nc(-c5ccccc5)nn34)CC2)c1	.	-4	1	0	-10	.
O=S1(=O)CC(N2CCN(CCO)CC2)CN1C1CCCCC1 (stereo not given)	?	.	.	.	-12	.
Cc1ccc(C)c(Cn2nnc(C(=O)Nc3ccc4c(c3)OCCO4)c2N)c1	10	6	50*	-4	9	?
Clc1ccc(CN2CCc3c([nH]c4ccccc34)C2)cc1Cl	14	5	4	6	2	?
COc1ccc(NC(=O)CCCc2nnc3n(CCC(C)C)c(=O)c4sccc4n23)cc1Cl	.	-4	1	-14	-10	.
O=C(NCc1cccnc1)Nc1cccc(Cl)c1Cl	-11	-8	4	-30*	-4	6%
COc1ccc(NC(=O)c2cccc(S(=O)(=O)N3CCc4ccccc43)c2)cn1	12	0	11	-31*	2	?
CCCOC(=O)CSc1nc(N)c(C#N)c(CC)c1C#N	-11	-5	4	-40*	-5	9%
Cc1ccc2[nH]c(=O)c(CN(CCc3ccccc3)Cc3nnnn3CC3CCCO3)cc2c1 (stereo not given)	5	-3	-1	17	-2	?
Cc1c(OCC(=O)OC(C)(C)C)ccc2c3c(c(=O)oc12)CCC3	77	-5	11	-13	12	0%
SMILES	DRD3 antagonist	D1 potentiator	D1 agonist	D1 antag	DRD3 agonist	Chronic BCR inh
O=C(Nc1nc(-c2nc3ccccc3s2)cs1)c1ccc(S(=O)(=O)N2CCOCC2)cc1	48	-3	9	4	51*	14%
COc1ccccc1/C=c1\sc2nc(-c3ccccc3OC)nn2c1=O	-4	-1	1	-36*	-6	?
COCCNC(=O)c1[nH]c(C(F)(F)F)nc1-c1ccccc1	18	.	.	.	4	.
O=C(Cc1ccccc1)Nc1ccc(NC(=O)c2ccc(Br)cc2)cc1	20	6	3	-10	2	0%
O=C(CN1CCN(c2cccc(Cl)c2)CC1)Nc1nccs1	4	-8	8	-23	0	?
O=C1CCCc2cc(S(=O)(=O)NCC3CCC(C(=O)NCc4ccc(F)cc4)CC3)ccc2N1 (stereo not given)	.	-5	3	4	9	.
Cc1ccc(CSc2nnc(SCC(=O)N/N=C/c3c(C)nn(-c4ccccc4)c3C)s2)cc1	8	-1	1	-38*	-1	?
COc1ccc(CCNC(=O)C2(C)CCC(=O)N2Cc2ccc3c(c2)OCO3)cc1OC (stereo not given)	0	0	2	-1	3	1%
CCOC(=O)COc1ccccc1C1C(C(=O)OC)=C(C)NC2=C1C(=O)c1ccccc12 (stereo not given)	.	-1	-2	-7	-1	.
O=C(/C=C/NNC(=O)c1ccccc1)c1ccc(Br)cc1	-77*	-8	3	5	-14	?
Cn1ncc(-c2ccno2)c1C(=O)O	-1	0	37*	-6	-12	2%
CCN(Cc1ccccc1)S(=O)(=O)c1cc(C(=O)OC)n(C)c1	-6	-8	13	-24	-3	15%
Clc1cccc(-n2cc(-c3ccccc3)c3c(N4CCCCC4)ncnc32)c1	.	2	-2	8	2	?
COC(=O)c1nc(-c2ccccc2)n[nH]1	24	-1	0	.	0	16%
Cc1cccc([S+](=O)([O-])NC2CCN(C#N)CC2)c1	.	0	2	-81*	.	.
NC(=O)c1c(-c2cccs2)csc1N	-54*	4	1	0	4	-4%
COc1ccccc1N1CCN(CCCNC(=O)c2nnc(Cc3ccc(F)cc3Cl)o2)CC1	.	-5	5	-39*	-17	.
O=C(NN=C1C2CC3CC1CC(Cl)(C3)C2)c1cccs1	-4	-18	0	-39*	-2	?
COCC(=O)N(C)CC1CCCN(CCc2ccccc2OC)C1 (stereo not given)	-64*	-6	2	-8	-12	0%
CN=c1sc(C(=O)Nc2cccc(Cl)c2)cc(=O)n1C	-51*	-6	6	-3	-8	-8%
CC(=O)Nc1cccc(-c2ccnc3c2CC(C)(C(=O)Nc2cccc(NS(C)(=O)=O)c2)O3)c1 (stereo not given)	-18	.	.	.	-1	.
CC(=O)c1c(C)[nH]c(C(=O)COC(=O)c2ccc(Cl)nc2)c1C	29	-6	12	-41*	11	?
